Assay outcomes (PubChem)
Hits are enriched below; roughly 3.4% of the tested compounds scored in any of these assays.
TROY signal inh – blocks TROY-dependent signaling in reporter cells | Q293 LMP1-TROYcd NF-kB luciferase reporter, 4 h | inhibition, % at 10 µM | 360,000 tested, 0.98% active | AID 1347056;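 active means compounds whose plate-normalised and pattern-corrected inhibition of the luciferase reporter signal at the single screening dose is 50% or more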
TRPM1 prom inh – MITF TRPM1 promoter inhibition in SK-MEL-5 cells. SK-MEL-5 TRPM1 promoter luciferase, 24 h. inhibition, % at 12.5 µM. 330,000 tested, 0.83% active;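 active means mean inhibition across replicates of 60% or more, whatever share of single replicates reaches that level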
TWEAK-Fn14 inh – blocks TWEAK-Fn14 interaction in a reporter cell assay; TWEAK-stimulated Fn14 reporter cells, luciferase luminescence, 8 h; inhibition, % at 10 µM; 360,000 tested, 2% active; AID 1159606; in the data active means inhibition above about 50%
EBV LMP1 NFkB – inhibitors of Epstein-Barr LMP1-induced NF-kappaB reporter; LMP1-induced NF-kappaB luciferase reporter cells, luminescence; 350,000 tested, 0.69% active; inhibition, % at 12.5 µM; in the data active means inhibition above about 41%;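 further: 0% = neutral control wells and 100% = reference inhibitor control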
Shn3 3UTR inh – inhibitors of Schnurri-3 3'UTR reporter in osteoblasts; Clone20 osteoblast Shn3 3'UTR firefly luciferase, 24 h; inhibition, % at 12.5 µM; 360,000 tested, 0.52% active; AID 588674;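 active means mean inhibition of at least 75% with every replicate also reaching 75%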;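 further: 0% = median of neutral control wells and 100% = pilot-screen positive control compound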
HIF-2a inh – inhibitors of HIF-2a; AID 624352; inhibition, % at 18.8 µM; 360,000 tested, 0.72% active; 786-0 RCC cells HIF-2a reporter, luciferase luminescence, overnight;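 active means inhibition of the luminescence signal of 40% or more relative to plate controls, in a single-dose primary screen at 18.75 µM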
* marks the source's active call; other numbers are inactive results.

Screening O=c1cc(Nc2ccc3c(c2)OCCO3)[nH]c(=O)n1Cc1ccc(F)cc1 returned TROY signal inh 51*, TRPM1 prom inh -4, TWEAK-Fn14 inh 69*, EBV LMP1 NFkB 9, Shn3 3UTR inh -18 and HIF-2a inh 11.
For Cc1ccc(C(=O)C2CCNCC2)cc1 the results were TROY signal inh -13, TRPM1 prom inh -1, TWEAK-Fn14 inh -6, EBV LMP1 NFkB -3, Shn3 3UTR inh -14 and HIF-2a inh 8.
`CCOC(=O)C1=C(C)NC(=O)NC1c1cn(-c2ccccc2)nc1-c1cccs1` (stereo not drawn) gave TROY signal inh -12, TRPM1 prom inh 2, TWEAK-Fn14 inh -17, EBV LMP1 NFkB 2, Shn3 3UTR inh 0 and HIF-2a inh 2.
CN(Cc1ccccc1)C(=O)c1ccc(NC(=O)C2CCCN(C(=O)OC(C)(C)C)C2)cc1 (stereo not drawn) was read as TROY signal inh 40, TRPM1 prom inh 14, TWEAK-Fn14 inh 19, EBV LMP1 NFkB 6, Shn3 3UTR inh 39 and HIF-2a inh 11.
Screening COc1cc2ccccc2cc1C(=O)N1CCN(c2ccccc2O)CC1 returned TROY signal inh -3, TRPM1 prom inh 6, TWEAK-Fn14 inh 11, EBV LMP1 NFkB -2, Shn3 3UTR inh -3 and HIF-2a inh -4.
`COc1ccc(/C=C2\COc3ccccc3C2=O)cc1OC` gave TROY signal inh -2, TRPM1 prom inh 8, TWEAK-Fn14 inh 54*, EBV LMP1 NFkB 2, Shn3 3UTR inh 11 and HIF-2a inh -10.
`Cc1ccc(N=c2ssnc2Cl)cc1` gave TROY signal inh 44, TRPM1 prom inh 2, TWEAK-Fn14 inh 5, EBV LMP1 NFkB -3, Shn3 3UTR inh 88* and HIF-2a inh -17.
`Cc1ccc(-c2cn(-c3ccccc3)c(SCC(=O)NC3CCS(=O)(=O)C3)n2)cc1C` (stereo not drawn) gave TROY signal inh 52*, TRPM1 prom inh -96, TWEAK-Fn14 inh 20, EBV LMP1 NFkB -38, Shn3 3UTR inh -94 and HIF-2a inh -194.
Screening CC(=O)N[C@@H](Cc1c[nH]c2ccccc12)C(=O)NC1CCCc2ccccc21 (stereo partly drawn) returned TROY signal inh -3, TRPM1 prom inh 11, TWEAK-Fn14 inh 20, EBV LMP1 NFkB 3, Shn3 3UTR inh -21 and HIF-2a inh 12.
`O=C1CCCN1CCCNS(=O)(=O)c1ccc(F)c(F)c1` gave TROY signal inh -7, TRPM1 prom inh -9, TWEAK-Fn14 inh 18, EBV LMP1 NFkB 3, Shn3 3UTR inh -8 and HIF-2a inh 7.
CNC1(C)[C@H]2CC[C@H](C2)C1(C)C (stereo partly drawn) was read as TROY signal inh -9, TRPM1 prom inh 1, TWEAK-Fn14 inh -1, EBV LMP1 NFkB 81*, Shn3 3UTR inh 16 and HIF-2a inh -3.
For O=C(NN=Cc1c(O)ccc2ccccc12)c1ccncc1 the results were TROY signal inh 4, TRPM1 prom inh 75*, TWEAK-Fn14 inh -19, EBV LMP1 NFkB 62*, Shn3 3UTR inh 90* and HIF-2a inh -4.
For CC(=O)c1ccc(NCCC(=O)c2ccccc2)cc1 the results were TROY signal inh 49, TRPM1 prom inh -62, TWEAK-Fn14 inh 69*, EBV LMP1 NFkB -4, Shn3 3UTR inh -20 and HIF-2a inh -129.
CC(O)CNc1ncnc2nc[nH]c12 (stereo not drawn) was read as TROY signal inh 6, TRPM1 prom inh -1, TWEAK-Fn14 inh 4, EBV LMP1 NFkB -5, Shn3 3UTR inh -3 and HIF-2a inh 18.
Screening CC(C)(C)CCN1CCC(CN2CCNC(=O)C2=O)CC1 returned TROY signal inh -5, TRPM1 prom inh 10, TWEAK-Fn14 inh 10, EBV LMP1 NFkB 0, Shn3 3UTR inh -5 and HIF-2a inh 2.
COc1ccc(/C=C/c2ccc3cccc(O)c3n2)cc1Br was read as TROY signal inh 54*, TRPM1 prom inh -64, TWEAK-Fn14 inh 72*, EBV LMP1 NFkB 4, Shn3 3UTR inh -67 and HIF-2a inh -242.
`Cc1cc(C)n(-c2ccc(C(=O)N3CCc4ccccc43)cc2)n1` gave TROY signal inh -25, TRPM1 prom inh -40, TWEAK-Fn14 inh 88*, EBV LMP1 NFkB -12, Shn3 3UTR inh -53 and HIF-2a inh -185.
